Sampled rows, rich in hits. Any-hit rate of the full collection: about 3.2%.
bovine MsrA act – bovine methionine sulfoxide reductase A activation; purified bovine MsrA, absorbance read-out; activation, % at 10.6 µM; 0.3% of 360,000 active; in the data active means activation above about 7.5%;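 further: 0% = vehicle and 100% = reference activator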
rCAG RNA binder – r(CAG) repeat RNA binding | TO-PRO-1 dye displacement fluorescence | inhibition, % at 3 µM | 1.3% of 370,000 active;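 active means inhibition above the plate cutoff, the mean of all test compounds on that plate plus 3 SD, cut at about 35% in these data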;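 further: 0% = DMSO alone and 100% = 100 µM mitoxantrone as full dye displacement; higher means more dye released from RNA so lower well fluorescence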
sPLA2-III inh – Inhibits HGIII-sPLA2 liposome hydrolysis, primary screen; Q9NZ20; QFRET BODIPY PC-A2 liposome hydrolysis, fluorescence; inhibition, % at 12.2 µM; 0.56% of 370,000 active; AID 743126;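 active means inhibition above mean plus 3 SD of compounds lying within the high and low control bounds, cut at about 19% in these data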;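 further: 0% = median of test compound wells and 100% = no enzyme DMSO wells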
MsrA inhibitor – inhibits bovine methionine sulfoxide reductase A; inhibition, % at 15.5 µM; 0.75% of 360,000 active; purified bovine MsrA, absorbance read-out; in the data active means inhibition above about 4.5%;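 further: 0% = vehicle wells with enzyme and 100% = reference inhibitor wells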
PG9 Ab binder – binds the HIV-1 gp120 antibody PG9; TR-FRET gp120-PG9 antibody binding; inhibition, % at 6.7 µM; 0.43% of 360,000 active; AID 624416; in the data active means inhibition above about 8.5%
PG9 bind confirm – confirmation of small molecules binding HIV-1 gp120 antibody PG9 | shares compounds with PG9 Ab binder | TR-FRET PG9 antibody binding, biochemical | inhibition, % at 6.7 µM | 90% of 1,500 active; in the data active means inhibition above about 9%
PGV04 counter – PGV04 control antibody binding, counter-screen. shares compounds with PG9 Ab binder. TR-FRET PGV04 antibody-gp120 binding, biochemical. inhibition, % at 6.7 µM. 95% of 1,500 active; in the data active means inhibition above about 9.5%
PG9 binder DR – PG9 antibody binding, dose response; IC50, µM; 95 tested, under 10 active; TR-FRET PG9 antibody-gp120 binding inhibition; shares compounds with PG9 Ab binder; in the data active means IC50 below about 10 µM
PGV04 binding DR – PGV04 binding, dose response counter-screen. shares compounds with PG9 Ab binder. AID 651937. TR-FRET binding to control antibody PGV04. IC50, µM. 20% of 95 active
PG126 binding DR – PG126 binding, dose response counter-screen. TR-FRET binding to antibody PG126, counterscreen. 20% of 95 active. AID 651939. shares compounds with PG9 Ab binder. IC50, µM
An asterisk follows results filed as active; i = inactive; . = not tested or not shown; ! = repeats disagree. Unless noted, no stated cut-off is given here; in the data, active means IC50 below about 9 µM; inactive means the rest.

SMILES	bovine MsrA act	rCAG RNA binder	sPLA2-III inh	MsrA inhibitor	PG9 Ab binder	PG9 bind confirm	PGV04 counter	others
Cc1cc(O)c2c(c1)C(=O)c1cc(O)cc(O)c1C2=O	-1	21	4	1	-4	.	.
COc1cccc(-c2ccc(C#N)c(SCC(=O)NCc3ccco3)n2)c1	-9	2	-2	2	11*	20*	36*
Nn1c(SCC(=O)Nc2ccc(OCc3ccccc3)cc2)nnc1-c1cc(-c2ccc(F)cc2)n[nH]1	.	7	2	.	.	.	.
O=C(C[C@H]1CC[C@@H](NC(=O)Nc2ccc3c(c2)OCO3)[C@@H](CO)O1)NCc1ccccc1	.	1	-3	0	14*	8	19*
O=C(O)CCc1ccc(-c2ccc(Br)cc2)o1	-4	5	-5	0	29*	37*	45*
COC(=O)C[C@@H]1CC[C@@H]2[C@H](COc3ccc(NC(=O)c4ccc(F)c(F)c4)cc3C(=O)N2C)O1	.	4	1	.	.	.	.
O=C(CCN1C(=O)/C(=C/c2ccc(Cl)cc2)SC1=S)Nc1cccc(C(=O)O)c1	-2	6	-7	0	0	.	.
COC(=O)c1ccc(N)cc1O	-12	0	0	0	-3	.	.
COc1ccc(-c2nnc(SCc3nc4ccccc4c(=O)[nH]3)o2)cc1	-5	2	-3	-1	8.9*	12*	14*
N#Cc1cccc(NC(=O)CSc2nnc(-c3n[nH]c4ccccc34)o2)c1	-2	18	-2	2	9.4*	8	10*
COc1cc(C(=O)Oc2ccccc2)ccc1OCc1c(C)noc1C	-2	-2	-1	1	11*	17*	13*	PG9 binder DR=>67;PGV04 binding DR=>67;PG126 binding DR=>67
CCOC(=O)c1cc(-c2ccccc2C)n(CC2CC(c3ccc(OC)cc3)=NO2)n1 (centres undefined)	1	-8	-17	0	-1	.	.
O=c1oc2cc(O)c(Cl)cc2c2ccccc12	-6	5	10	2	66*	62*	82*
CCOc1ccc(N(CC(=O)NCc2ccc(F)cc2)C(=O)c2snc(C(N)=O)c2N)cc1	-3	6	-2	0	9.4*	18*	25*
CCc1ccc(NC(=O)CSc2nnc(-c3n[nH]c4ccccc34)n2-c2ccccc2)cc1	-3	2	8	1	9.8*	15*	24*
COc1cc([N+](=O)[O-])cc(/C=N/NC(=O)C(C)Nc2cccc(C)c2)c1O (centres undefined)	-5	22	1	-1	1	.	.
CC(=C\c1ccccc1)/C=C1/SC(=O)N(CCCC(=O)Nc2ccc(C(=O)O)cc2)C1=O	-2	32	-14	2	-1	.	.
O=S1(=O)c2ccc(Br)cc2OC[C@@H](Cc2ccccc2)N1Cc1cn(CCC2OCCCO2)nn1	.	3	2	.	.	.	.
Brc1ccc2ncc(Br)cc2c1	-2	0	-6	0	12*	16*	23*
CSc1nc(SC(C)C(=O)O)c2c3c(sc2n1)COC(C)(C)C3 (centres undefined)	-4	11	0	1	9.0*	21*	30*
CCSc1nnc(NC(=O)c2cc3c(s2)CCCC3)s1	-3	1	-5	0	12*	23*	18*	PG9 binder DR=>67;PGV04 binding DR=i;PG126 binding DR=i
COc1ccc(C(=O)COC(=O)c2cccc(-n3cnnn3)c2)c(OC)c1	0	10	3	-1	18*	6	9
COc1ccc2c(C)cc(SCC(=O)NC3CCCC3)nc2c1	-3	0	-13	1	11*	15*	29*
COC(=O)[C@]12C[C@H](CC(=O)NCC3CCCCC3)C(=O)N(Cc3ccc(Cl)cc3Cl)C1=C[C@H](C(C)C)O[C@@H]2C1CC1	.	8	16	.	.	.	.
CCN(CC)c1ccc2cc(-c3nc4ccccc4n3C)c(=O)oc2c1	-11	-22	-4	0	10*	11*	17*
